D3 antag – D3 dopamine receptor (human) antagonism | P35462 | D3R cells, DiscoveRx beta-arrestin luminescence, antagonist mode; active compounds read low | max response, negative = inhibition, % | 2.5% of 360,000 active; in the data active = max response below about -50%; inconclusive = no clear call, values can overlap the other calls; note: % is set by controls: 0 for no effect and ±100 for the full control effect
Target sequence (P35462 whole entry, looked up): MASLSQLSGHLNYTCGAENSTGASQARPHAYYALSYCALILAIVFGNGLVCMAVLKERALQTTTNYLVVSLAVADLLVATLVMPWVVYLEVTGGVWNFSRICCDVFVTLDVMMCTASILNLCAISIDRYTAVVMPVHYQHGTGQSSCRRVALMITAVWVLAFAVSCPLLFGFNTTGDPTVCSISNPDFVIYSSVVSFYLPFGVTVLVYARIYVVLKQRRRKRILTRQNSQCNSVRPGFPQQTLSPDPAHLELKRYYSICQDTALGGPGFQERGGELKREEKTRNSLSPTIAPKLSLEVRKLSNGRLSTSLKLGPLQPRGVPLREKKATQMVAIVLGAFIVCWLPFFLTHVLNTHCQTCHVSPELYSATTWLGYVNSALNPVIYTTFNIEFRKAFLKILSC
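Cells expressing the human receptor were seeded at 1500 cells/well, incubated overnight at 37 degrees C in 5% CO2, then exposed to library compounds with dopamine controls for 90 minutes at 37 degrees C before luminescent detection.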
D3 ag – D3 dopamine receptor (human) agonism | P35462 | 0.58% of 410,000 active | AID 652048 | max activation, % | D3R DiscoveRx beta-arrestin cells, luminescence, 90 min; in the data active = max activation above about 30%; note: 0% is about no effect
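Agonist-mode cell screen: cells plated at 1500/well and incubated overnight at 37 °C, then exposed to library compounds for 90 min at 37 °C. Detection reagent was added for 30–60 min at room temperature, and luminescence was read.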
D1 potentiator – enhances dopamine response at the human D1 receptor; P21728; HEK293 TREx D1 cells, calcium flux, dopamine EC20 potentiation; potentiation, % at 10 µM; 0.036% of 360,000 active; in the data active = potentiation above about 30%; note: 0% is about no effect
D1 antagonist – blocks dopamine activation of the human D1 receptor. P21728. HEK293 TREx D1 cells, calcium flux, dopamine EC80; active compounds read low. 3.2% of 360,000 active. AID 504652. activity change, negative = inhibition, % at 10 µM; in the data active = activity change below about -30%; note: % is set by controls: 0 for no effect and ±100 for the full control effect
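Using tetracycline-induced force-coupled D1 Hek293 cells and a calcium dye, signals were followed for 180 s after compound, then for 180 s after EC80 dopamine, to detect inhibitors.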
D1 ag – agonists of human D1 dopamine receptor; P21728; HEK293 T-REx D1 cells, calcium flux, agonist mode; activation, % at 2 µM; 1% of 360,000 active; in the data active = activation above about 30%; note: 0% is about no effect
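Inducible HEK293 T-REx D1 cells, force-coupled to calcium signalling, were plated at 4000 cells/well with tetracycline and held overnight at 30 C. After no-wash calcium dye loading, compound-evoked calcium rise over 180 s flagged agonists.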
Numbers without * were called inactive; u = inconclusive; x = no result given. This is a sample that favours compounds with a hit; in the whole collection about 6% have one here.

SMILES	D3 antag	D3 ag	D1 potentiator	D1 antagonist	D1 ag
CCOC(=O)c1cc2c(=O)n3ccccc3nc2n(CC(C)C)c1=NC(=O)C(C)(C)Oc1ccc(Cl)cc1	x	4	0	6	-1
CCc1cccc(OCCCCNCCCOC)c1	-79*	-39	3	4	2
Cc1cccc(C(=O)Nc2cccc(C(=O)N/N=C/c3cccc(C)n3)c2)c1	0	-2	-3	-14	0
O=C(Cc1cccc(C(F)(F)F)c1)NCC(=O)Nc1cc(Cl)ccc1Cl	1	-5	32*	7	3
O=C(Oc1ccc2cc(Br)ccc2c1)N1CCCCCC1	x	x	-1	-7	41*
CC(=O)OCCNc1cc(N2CCN(C)CC2)c2noc3c2c1C(=O)c1ccccc1-3	-52*	-23	-1	-3	0
O=C(CN1C(=O)COc2ccc(S(=O)(=O)NC3CCCC3)cc21)NCc1ccc(Cl)cc1	x	-11	-2	0	5
CC(=O)c1cccc(NC(=S)N2CCc3ccccc32)c1	12	5	1	-32*	2
CCCCNC(=O)COC(=O)c1c2c(nc3ccccc13)CCC2	26	-5	-6	2	-1
COc1cccc(Nc2c3c(nc4nncn24)CCC3)c1	x	10	2	-7	-1
Oc1ccc(N=Nc2ccc3c(c2)OCCO3)c2ncccc12	-66*	-24	8	2	41*
C=CCNCCOc1ccc(C)cc1[N+](=O)[O-]	-72*	-13	-5	-8	1
COc1ccc(NC(=O)CN2CCC(n3c(C)nc4cc(F)ccc43)CC2)c(OC)c1	-6	132*	-5	14	2
CCc1ccccc1NC(=O)C1CCCN(C(=O)c2cnn(-c3ccccc3)c2-n2cccc2)C1 (centres undefined)	x	1	-1	5	-3
CN1CCCCC1CCN1c2ccccc2Sc2ccc(S(C)=O)cc21 (centres undefined)	-75*	-85	-4	-84*	7
Cc1occc1-c1nnc(SCC(=O)N2CCCCC2)n1C	4	5	-2	-2	1
CC1CCN(CC(=O)Nc2cccc([N+](=O)[O-])c2)CC1	-58*	-58	-1	-1	0
CCN(CC)c1cc(C)c2cc(NC(=O)/C=C/c3ccccc3Cl)ccc2n1	x	-1	-1	8	1
Cc1c(N=C2N=C(NC(=O)c3cccs3)c3ccccc32)c(=O)n(-c2ccccc2)n1C	28	1	-5	-16	41*
COc1ccc(C)cc1NC(=O)NC(C)c1ccncc1 (centres undefined)	12	0	-15	-32*	2
CC(C)[C@H](Nc1ccc(S(=O)(=O)N2CCOCC2)cc1[N+](=O)[O-])C(=O)OCC(=O)N(C(C)C)C(C)C	7	3	-3	-11	3
CC(C)c1cc(-c2nc(-c3ccccc3)no2)n[nH]1	x	7	-4	2	1
COc1ccc(CCNC(=O)Cn2nc(C)c3c(C)n(-c4ccc(C)cc4)nc3c2=O)c(OC)c1	x	-7	-2	-43*	2
CC1CCC(NC(=O)c2ccc3c(c2)N(Cc2cccc(F)c2)C(=O)c2ccccc2S3)CC1 (centres undefined)	x	-6	-2	0	6
Cc1ccc(C)c(N2CCN(CCCNC(=O)c3cnn(-c4ccc(F)cc4)c3C3CCN(C(=O)OC(C)(C)C)CC3)CC2)c1	x	-19	-4	-32*	4
SMILES	D3 antag	D3 ag	D1 potentiator	D1 antagonist	D1 ag
CCOc1ccc(-c2c(=O)n(OCc3ccc([N+](=O)[O-])cc3)c3ccccc3[n+]2[O-])c(OCC)c1	9	6	x	x	x
CC1=CN2C(=N)/C(=C/c3ccco3)C(=O)N=C2S1	-60*	-7	-3	-2	0
CC(Cc1cccs1)NC(=S)Nc1ccc(Cl)c(Cl)c1 (centres undefined)	-4	-3	-5	-24	11
Cc1ccc(C(=O)N2CCN3C(=O)c4ccccc4C23c2ccccc2)cc1 (centres undefined)	-8	2	-3	-38*	2
CCC(CC)C(=O)N(C)c1c(C)nc2c(OCc3cc(Cl)cc(Cl)c3)cccn12	u	-9	x	x	x
NC(=O)C1CCN(C(=O)C2CC(=O)N(c3ccc4c(c3)OCCO4)C2)CC1 (centres undefined)	3	-6	-13	-34*	0
O=C(Nc1ccc(F)cc1)[C@H](Cc1ccccc1)N1Cc2ccccc2C1=O	x	-1	-3	3	3
Cc1cc(C)n2nc(SCC(=O)N/N=C/c3cccc(Br)c3)nc2n1	13	8	-5	1	1
COc1ccc(NC(=O)Cn2cc(C(=O)C3CCCCC3)c3ccccc32)cc1	x	1	-9	-10	2
CSc1cccc(NC(=S)N(CCCN2CCCC(C)C2)Cc2cccs2)c1 (centres undefined)	-104*	-14	-16	19	5
COC(=O)c1[nH]c2cc(OC)ccc2c1NC(=O)CCN1CCN(Cc2ccc3c(c2)OCO3)CC1	-81*	-9	13	-86*	0
C/C=C/c1ccc(OCC(=O)Nc2ccc(OC)c(OC)c2)c(OC)c1	1	-8	-4	-38*	4
COC(=O)c1ccccc1NC(=O)Cn1cnc2cc(C)c(C)cc21	15	23	-4	-16	38*
O=C(CNC(=O)C1CCCCC1)NNC(=O)c1ccccc1Br	-15	-17	-8	-35*	2
Cc1nc(Nc2ccc(Cl)c(Cl)c2)sc1C(=O)Nc1ccccc1	4	4	-8	-52*	6
CCOC(=O)C1CCN(C(=O)Cn2nc(C)n3c(cc4sccc43)c2=O)CC1	x	5	-6	-42*	1
COc1cccc(NC(=O)c2ccco2)c1	-24	-2	10	0	1
O=C(NC1CCN(Cc2ccccc2)C1)c1cc(COc2ccc(F)cc2F)on1 (centres undefined)	-19	-11	-3	2	11
CCCCn1nnnc1C(c1cccs1)N1CCN(C/C=C/c2ccccc2)CC1 (centres undefined)	u	-16	x	x	x
Cc1cc(C(C)(C)C)c(O)c(C)c1CC1=NCCN1	-98*	-44	4	8	0
COc1ccccc1NC(=O)Nc1ccc2c(c1)CCC2	-2	-7	38*	-14	2
CC(C)C(OC(=O)CNC(=O)c1ccccc1)C(=O)Nc1cc(C(F)(F)F)ccc1Cl (centres undefined)	x	x	10	20	2
COC(=O)c1cc(NC(=O)[C@H](CCS(C)(=O)=O)N2Cc3ccccc3C2=O)cc(C(=O)OC)c1	x	-4	-4	-2	3
S=C(NCCc1ccc(Cl)cc1)NC1CCCC1	-17	-9	-16	-4	11
CC(C)N(c1ccccc1)c1ccc(NC(=S)NCCN(C)C)cc1	-73*	-13	-4	8	34*
O=S(=O)(c1cnc(Cl)c(Br)c1)N1CCc2ccccc21	-53*	-10	0	-4	8
CCOc1ccc(CC(=O)Nc2cccc(-c3ccc4nnc(C)n4n3)c2)cc1	7	2	3	-32*	3
CCOC(=O)c1cccc(NC(=O)c2cc3sccc3n2Cc2ccc(Cl)cc2)c1	x	-19	-5	6	10

Screening results from PubChem.
